Experimental findings from PubChem BioAssay (Tox21) are described below.

Assay [1] in a line: Nuclear factor erythroid 2-related factor 2/antioxidant responsive element (Nrf2/ARE) small molecule agonists: qHTS cell viability counter screen in human keratinocytes (AID 1919968; active = well fitted cell-killing curve with a large enough effect in the repeat runs; also: nearly all actives have a fitted effect of over 55% in size; also: potency is read from the fitted curve at half-maximal effect). The gist of the method: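 KeratinoSens cells (HaCaT keratinocytes stably carrying an ARE-luciferase reporter) were seeded at 1,500 cells/well and rested 5 h at 37 C/5% CO2. They were then exposed to compounds in DMSO for 23 h. Viability was read by CellTiter-Fluor fluorescence after 1 h.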

Assay [2] can be described thus: Nuclear factor erythroid 2-related factor 2/antioxidant responsive element (Nrf2/ARE) small molecule agonists: luciferase reporter gene qHTS assay in human keratinocytes (AID 1919969). Also: nearly all actives have a fitted effect of over 35% in size. Also: potency is read from the fitted curve at half-maximal effect.
Assay [3] deals with Gonadotropin-releasing hormone receptor (Homo sapiens) (UniProt P30968). The assay can be described thus: Human gonadotropin-releasing hormone receptor (GnRHR) small molecule agonists, calcium flux assay in GnRHR-HEK293 cells (AID 1920063). Also: nearly all actives have a fitted effect of over 35% in size. The method, boiled down: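 HEK293 cells stably expressing human GnRHR were plated 18 h at 37 °C, loaded with calcium dye 1 h at 37 °C, then given compound in agonist mode; fluorescence (Ex/Em 480/540) read kinetically for 3 min at 1 s intervals.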
Gonadotropin-releasing hormone receptor (Homo sapiens), sequence (P30968 whole entry, looked up): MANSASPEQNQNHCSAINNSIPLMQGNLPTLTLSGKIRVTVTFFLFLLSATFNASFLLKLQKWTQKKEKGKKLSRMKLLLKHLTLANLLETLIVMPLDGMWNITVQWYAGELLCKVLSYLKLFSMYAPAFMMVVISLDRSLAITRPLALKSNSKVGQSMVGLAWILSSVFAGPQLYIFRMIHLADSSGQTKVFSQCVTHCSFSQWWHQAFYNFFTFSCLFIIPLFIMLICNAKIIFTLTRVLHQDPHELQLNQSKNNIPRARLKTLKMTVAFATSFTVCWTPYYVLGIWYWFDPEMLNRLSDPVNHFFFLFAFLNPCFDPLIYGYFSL

Assay [4] can be described thus: G protein-coupled receptor (GPCR) small molecule agonists, calcium flux assay: HEK293 wild type cell line counter screen (AID 1920065). The gist of the method:
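Cells were plated and cultured 18 h at 37 C/5% CO2, then loaded with calcium dye for 1 h at 37 C. Compounds in DMSO were pin-transferred in agonist mode, and fluorescence (Ex/Em 480/540) was read kinetically for 3 min at 1 s intervals.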

A short description of assay [5]: p53 small molecule agonists, cell-based qHTS assay with human liver microsomes (AID 1963577).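 Also: p53 response element beta-lactamase reporter cells with liver microsomes plus NADPH.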 The gist of the method:
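p53RE-bla cells; 5 h settle, 37 C/5% CO2; cpd + HLM 0.5 mg/mL + NADPH 0.5 mg/mL (final); 16 h 37 C; LiveBLAzer 2 h RT dark; fluorescence readout.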

A short description of assay [6]: p53 small molecule agonists, cell-based qHTS assay with rat liver microsomes (AID 1963578). The method, boiled down:
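Rat liver microsome activation: microsomes 0.5 mg/mL, NADPH 0.5 mg/mL final; p53RE-bla cells, 16 h 37 C; LiveBLAzer readout, 2 h RT dark.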

Assay [7] is described as follows: p53 small molecule agonists, cell-based qHTS assay with human liver microsomes: qHTS cell viability counter screen (AID 1963579). Also: nearly all actives have a fitted effect of over 45% in size. The method, boiled down: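 Luminescent CellTiter-Glo read-out, 30 min at room temperature, gauged cytotoxicity in p53RE-bla cells exposed 16 h at 37 C to DMSO-dissolved compounds with metabolic activation by human liver microsomes and NADPH, each 0.5 mg/mL final.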

The nature of assay [8]: p53 small molecule agonists, cell-based qHTS assay with rat liver microsomes: qHTS cell viability counter screen (AID 1963580). Also: nearly all actives have a fitted effect of over 45% in size. The method, boiled down: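 p53RE-bla HCT-116 cells were exposed 16 h at 37 C to compounds with rat liver microsomes (0.5 mg/mL) and NADPH (0.5 mg/mL). Viability was measured in the same wells as ATP content by CellTiter-Glo luminescence.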
Assay [9] can be described thus: p53 small molecule agonists, cell-based qHTS assay: qHTS cell viability counter screen (AID 1963581). Also: nearly all actives have a fitted effect of over 45% in size. The gist of the method:
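p53RE-bla HCT-116 cells were exposed to compounds for 16 h at 37 C; after the beta-lactamase FRET read in the same wells, CellTiter-Glo was added and luminescence (intracellular ATP) read after 30 min at room temperature.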

The nature of assay [10]: p53 small molecule agonists, cell-based qHTS assay (AID 1963582; active = well fitted activation curve with a large enough effect in the signal ratio in the repeat runs, not every such curve was filed as active; the % refers to the signal ratio). The method, boiled down: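 p53RE-bla beta-lactamase reporter cells rested 5 h at 37 C/5% CO2, then received compounds in DMSO by pin transfer and were incubated 16 h at 37 C. LiveBLAzer B/G FRET substrate was loaded for 2 h at room temperature before fluorescence reading.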
Assay [11] deals with 5-hydroxytryptamine receptor 2A (Homo sapiens) (UniProt P28223). The assay can be described thus: 5-hydroxytryptamine receptor 2A (HTR2A) small molecule antagonists, cell-based qHTS assay (AID 1963586). Also: nearly all actives have a fitted effect of over 45% in size. Also: potency is read from the fitted curve at half-maximal effect. The gist of the method: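 Antagonist-mode intracellular calcium assay: DOI (4 nM) added after 5 min compound pre-incubation at room temperature to dye-loaded HTR2A-CHO cells. Fluorescence followed for 3 min, sampled every second.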
5-hydroxytryptamine receptor 2A (Homo sapiens), sequence (P28223 whole entry, looked up): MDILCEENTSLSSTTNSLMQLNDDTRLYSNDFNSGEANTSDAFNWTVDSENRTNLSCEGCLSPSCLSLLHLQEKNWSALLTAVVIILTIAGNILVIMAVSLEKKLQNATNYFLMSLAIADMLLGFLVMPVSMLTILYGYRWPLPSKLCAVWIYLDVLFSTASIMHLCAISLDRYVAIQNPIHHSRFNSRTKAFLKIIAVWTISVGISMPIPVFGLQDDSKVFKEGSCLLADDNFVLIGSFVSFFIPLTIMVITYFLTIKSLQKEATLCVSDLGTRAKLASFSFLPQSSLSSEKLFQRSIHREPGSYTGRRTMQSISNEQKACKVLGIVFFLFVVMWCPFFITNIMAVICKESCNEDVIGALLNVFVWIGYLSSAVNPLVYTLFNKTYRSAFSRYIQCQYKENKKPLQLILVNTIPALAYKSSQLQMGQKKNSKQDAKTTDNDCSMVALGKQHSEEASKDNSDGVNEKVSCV

For assay [12] the target is unchanged. The assay can be described thus: 5-hydroxytryptamine receptor 2A (HTR2A) small molecule agonists, cell-based qHTS assay (AID 1963587). Also: nearly all actives have a fitted effect of over 30% in size. The gist of the method:
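CHO cells stably expressing human HTR2A, plated 18 h, loaded with calcium dye 1 h at 37 C. Agonist mode: compounds added and intracellular calcium fluorescence recorded kinetically for 2 min at 1 sec intervals.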

Assay [13] concerns the target Muscarinic acetylcholine receptor M1 (Homo sapiens) (UniProt P11229). Nature of the assay: Cholinergic receptor muscarinic 1 (CHRM1) small molecule agonists, cell-based qHTS assay (AID 1963589). Also: nearly all actives have a fitted effect of over 35% in size. Also: potency is read from the fitted curve at half-maximal effect. The gist of the method: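 CHO cells stably expressing human CHRM1, seeded 18 h at 37 C/5% CO2, dye-loaded 1 h at 37 C, then given compound in agonist mode; intracellular calcium fluorescence read kinetically at 1 s intervals. Fifteen concentrations, three independent runs.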

Assay [14] can be described thus: cAMP Responsive Elements (CRE) small molecule agonists, cell-based qHTS assay (AID 1963590). The method, boiled down:
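CRE-bla HEK 293T cells in DMEM with 10% dialyzed FBS, NEAA, pyruvate and 25 mM HEPES were plated 18 h at 37 C/5% CO2, then exposed to compounds in DMSO for 3 h before LiveBLAzer B/G FRET substrate addition.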

A short description of assay [15]: cAMP Responsive Elements (CRE) small molecule antagonists, cell-based qHTS assay (AID 1963591; active = well fitted inhibition curve with a large enough effect in the signal ratio in the repeat runs, not every such curve was filed as active; the % refers to the signal ratio). The method, boiled down:
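CRE-bla HEK293T cells were plated 18 h at 37 °C/5% CO2, pinned with compound in DMSO, then stimulated with NKH477 at 0.25 uM final for 3 h. LiveBLAzer B/G FRET substrate was added and plates incubated 2 h at room temperature.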

The target in assay [16] is Beta-2 adrenergic receptor (Homo sapiens) (UniProt P07550). Nature of the assay: Adrenergic beta2 receptor (ADRB2) small molecule antagonists, cell-based qHTS assay (AID 1963592). Also: series mostly up to about 92 µM; nearly all actives have a fitted effect of over 50% in size. The method, boiled down: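 Cells (CHO, stable ADRB2 overexpression) incubated 18-20hr at 37C; compounds added from DMSO; agonist mix (1nM isoproterenol, 100uM IBMX, 25uM Ro-20-1724) added; 0.5hr RT; d2-cAMP and anti-cAMP-cryptate added; 1hr RT; 665/615 nm read.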
Beta-2 adrenergic receptor (Homo sapiens), sequence (P07550 whole entry, looked up): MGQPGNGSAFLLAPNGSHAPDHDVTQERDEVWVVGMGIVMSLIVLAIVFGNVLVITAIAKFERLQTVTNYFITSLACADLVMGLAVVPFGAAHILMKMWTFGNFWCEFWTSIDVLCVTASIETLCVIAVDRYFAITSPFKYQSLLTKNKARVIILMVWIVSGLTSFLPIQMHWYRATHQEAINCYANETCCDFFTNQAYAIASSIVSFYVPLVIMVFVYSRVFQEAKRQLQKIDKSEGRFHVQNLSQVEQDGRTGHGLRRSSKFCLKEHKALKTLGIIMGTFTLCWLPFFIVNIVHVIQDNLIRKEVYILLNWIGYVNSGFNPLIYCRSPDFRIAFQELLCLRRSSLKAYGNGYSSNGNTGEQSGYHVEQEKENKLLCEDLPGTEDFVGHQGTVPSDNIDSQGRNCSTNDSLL

For assay [17] the target is unchanged. The assay can be described thus: Adrenergic beta2 receptor (ADRB2) small molecule agonists, cell-based qHTS assay (AID 1963593).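 Also: CHO cells stably overexpressing human ADRB2.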 The gist of the method: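 CHO cells stably over-expressing ADRB2 were plated overnight at 37C, then dosed with compounds plus a stimulation mix containing 100uM IBMX and 25uM Ro-20-1724 for 0.5hr at room temperature. cAMP was measured by HTRF competition, 1hr.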

For assay [18], the target named is D(2) dopamine receptor (Homo sapiens) (UniProt P14416). Nature of the assay: Dopamine D2 receptor (DRD2) small molecule agonists, cell-based qHTS assay (AID 1963594). Also: nearly all actives have a fitted effect of over 35% in size. The method, boiled down: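 HEK293 cells stably expressing human DRD2, pre-treated with PDE inhibitor Ro20-1724 (0.1 mM final) and compound 10 min at room temperature, then stimulated with NKH477 (200nM […]) for 30 min. cAMP read by HTRF (665/620 nm).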
D(2) dopamine receptor (Homo sapiens), sequence (P14416 whole entry, looked up): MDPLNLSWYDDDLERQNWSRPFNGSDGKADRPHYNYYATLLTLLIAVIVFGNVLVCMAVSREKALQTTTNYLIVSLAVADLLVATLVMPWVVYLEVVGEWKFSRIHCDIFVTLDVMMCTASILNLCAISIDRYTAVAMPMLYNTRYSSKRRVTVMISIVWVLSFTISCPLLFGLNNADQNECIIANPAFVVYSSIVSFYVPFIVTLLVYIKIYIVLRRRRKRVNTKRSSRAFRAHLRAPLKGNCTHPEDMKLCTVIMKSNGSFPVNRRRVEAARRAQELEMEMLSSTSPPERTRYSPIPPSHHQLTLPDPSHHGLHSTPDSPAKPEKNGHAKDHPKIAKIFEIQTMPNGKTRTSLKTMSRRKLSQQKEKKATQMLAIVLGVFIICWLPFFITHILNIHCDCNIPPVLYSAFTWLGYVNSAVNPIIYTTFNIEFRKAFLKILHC

The target is the same in assay [19]. The assay can be described thus: Dopamine D2 receptor (DRD2) small molecule antagonists, cell-based qHTS assay (AID 1963595; active = well fitted inhibition curve with a large enough effect in the signal ratio in the repeat runs, with a control signal flat; the % refers to the signal ratio). The method, boiled down:
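Antagonist mode in DRD2-HEK293 cells: after compound addition with 0.1 mM Ro20-1724, cells received quinpirole (12 nM) and NKH477 (200 nM) for 30 min at room temperature; HTRF cAMP read after 1 h detection.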

The target of assay [20] is Muscarinic acetylcholine receptor M1 (Homo sapiens) (UniProt P11229). The assay can be described thus: Cholinergic receptor muscarinic 1 (CHRM1) small molecule antagonists, cell-based qHTS assay (AID 1963588). Also: nearly all actives have a fitted effect of over 40% in size. Also: potency is read from the fitted curve at half-maximal effect. The method, boiled down:
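CHRM1-CHO calcium-flux assay, antagonist mode. Cells were seeded 18 h, dye-loaded 1 h at 37 C and given compound for 5 min at RT, then acetylcholine was added at 50nM. FDSS fluorescence was read 3 min; 15 concentrations, three runs.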

Where “and” joins values, the source holds several entries; their conditions need not be identical. Identical values can stand only once. Results filed as inconclusive are left out. A structure can be active in one record and inactive in another. Calls of active or inactive are those of the source. Unless noted, calls follow the shape of the full dose curve.

Muscarinic acetylcholine receptor M1 (Homo sapiens), sequence (P11229 whole entry, looked up): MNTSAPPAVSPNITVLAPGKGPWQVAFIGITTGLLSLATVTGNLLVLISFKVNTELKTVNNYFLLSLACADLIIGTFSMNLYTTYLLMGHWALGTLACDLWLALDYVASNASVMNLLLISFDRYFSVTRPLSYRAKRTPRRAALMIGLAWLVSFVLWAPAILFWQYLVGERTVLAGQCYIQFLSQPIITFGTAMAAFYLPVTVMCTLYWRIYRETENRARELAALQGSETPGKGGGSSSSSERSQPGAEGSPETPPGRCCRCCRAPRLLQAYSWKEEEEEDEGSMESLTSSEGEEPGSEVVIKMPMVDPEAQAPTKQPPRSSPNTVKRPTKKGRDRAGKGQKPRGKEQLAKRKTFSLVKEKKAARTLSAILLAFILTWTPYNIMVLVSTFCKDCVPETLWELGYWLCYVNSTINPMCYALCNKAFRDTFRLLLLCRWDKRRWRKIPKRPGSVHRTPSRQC

For `Cc1cc(Cc2ccc(N)c(C)c2)ccc1N`, the Potency entry in assay [1], in [2], in [3], in assay [4], in assay [5] and in [6] was “inactive” each time. The Potency entry in assay [7], in assay [8], in assay [9], in [10], in assay [11] and in [12] was “inactive” throughout. Moreover, the Potency entry in [13], in assay [14], in assay [15], in assay [16], in assay [17] and in [18] was “inactive” throughout. The Potency entry in [19] is “inactive”.
Consider `CCOc1ccc(NC(C)=O)cc1`, for which the Potency entry in [1], in [2], in [3], in assay [4], in assay [5] and in assay [6] was “inactive” throughout. Moreover, the Potency entry in assay [8], in [10], in assay [14], in assay [15], in assay [16] and in [17] was “inactive” each time. Moreover, the Potency result in [18] and in assay [19] was “inactive” in each case.
For the compound `C=C(C)C1CC=C(C)C(OC(C)=O)C1` (stereo not drawn), the Potency entry in assay [1], in assay [2], in [3], in [4], in assay [5] and in assay [6] was “inactive” each time. For the same compound, the Potency entry in assay [7], in assay [8], in assay [9], in assay [10], in assay [12] and in assay [20] was “inactive” in each case. For the same compound, the Potency entry in [13], in assay [14], in [15], in assay [17], in assay [18] and in assay [19] was “inactive” each time. For the same compound, the Potency result in [11] is “inactive and 3.75 µM (active)”.
Turning to `NC(=O)c1cnccn1`, the Potency result in assay [1], in [2], in [3], in [4], in assay [5] and in assay [6] was “inactive” each time. Further, the Potency entry in assay [8], in [9], in [14], in assay [15], in assay [16] and in [17] was “inactive” throughout. Besides, the Potency result in assay [18] and in assay [19] was “inactive” throughout.
In the case of `CCCCCCC(C)O` (stereo not drawn), the Potency result in assay [1], in [2], in assay [3], in [4], in [5] and in [6] was “inactive” throughout. For the same compound, the Potency entry in assay [7], in assay [8], in assay [9], in [10], in assay [11] and in assay [12] was “inactive” each time. Moreover, the Potency entry in assay [20], in assay [13], in assay [14], in assay [15], in assay [16] and in assay [17] was “inactive” each time. In addition, the Potency entry in assay [18] and in assay [19] was “inactive” each time.
With `CCCCCCCCCCCCCO`, the Potency result in assay [1], in assay [2], in assay [3], in assay [4], in assay [5] and in [6] was “inactive” in each case. For the same compound, the Potency result in [7], in [8], in assay [9], in assay [10], in [12] and in assay [20] was “inactive” in each case. For the same compound, the Potency entry in assay [13], in [14], in assay [15], in [16], in assay [17] and in assay [18] was “inactive” each time. The Potency result in [19] was “inactive”.
As for `c1ccc2c(c1)ccc1cc3c(ccc4ccccc43)cc12`, the Potency entry in assay [1], in assay [3], in assay [4], in [5], in assay [6] and in [7] was “inactive” each time. For the same compound, the Potency entry in [8], in assay [9], in assay [10], in assay [11], in assay [12] and in assay [20] was “inactive” in each case. Further, the Potency result in [13], in assay [14], in [15], in assay [16], in assay [17] and in assay [18] was “inactive” throughout. Besides, in [19], the Potency result was “inactive”. Besides, the Potency in assay [2] is 17 µM (active) and 2.15 µM (active).
For the compound `CCCCCCCCCCCC[N+](C)(C)C`, the Potency in assay [1] is 48.4 µM (active) and 30.6 µM (active) and 48.6 µM (active); in assay [20], 374 nM (active) and 421 nM (active) and 334 nM (active); in [13], 27.5 µM (active) and 245 nM (active). Also, the Potency result in assay [2], in [3], in [4], in [5], in assay [6] and in [7] was “inactive” in each case. The Potency entry in [8], in assay [9], in assay [10], in assay [11], in [12] and in [16] was “inactive” throughout. Also, the Potency result in [17], in assay [18] and in [19] was “inactive” throughout.
